Where a name gives a salt, the structure may show the parent alone.
Tested on: MDA-MB-468
Assay: phospho-S6 immunofluorescence (DAPI-normalised), per-plate z-score; higher = higher phospho-S6 signal (less pathway suppression)
Settings: 24 h
Method: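 GPCR-targeted compound library (MedChemExpress HY-L006) tested on MDA-MB-468 PTEN-null TNBC cells in 384-well plates at 0.1, 1 or 10 uM, combined with vehicle, GDC0941 450 nM or lapatinib 1 uM, for 24 h. Phospho-S6 (S240/244) immunofluorescence normalised to DAPI and expressed as a per-plate z-score; values are the mean of biological triplicates.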

COc1ccc(-c2oc3c(CC=C(C)C)c(O)cc(O)c3c(=O)c2O[C@@H]2O[C@@H](C)[C@H](O)[C@@H](O)[C@H]2O)cc1 [Baohuoside I] (compound 10 µM)
phospho-S6 immunofluorescence (z-score) (co-treatment: GDC0941 450 nM): -5.72 | phospho-S6 immunofluorescence (z-score) (co-treatment: lapatinib 1 uM): -5.94 | phospho-S6 immunofluorescence (z-score) (co-treatment: vehicle): -7.08

CCOc1nc2cccc(C(=O)OC(C)OC(=O)OC3CCCCC3)c2n1Cc1ccc(-c2ccccc2-c2nn[nH]n2)cc1 (centres undefined) [Candesartan (Cilexetil)] (compound 10 µM)
phospho-S6 immunofluorescence (z-score) (co-treatment: GDC0941 450 nM): -1.58 | phospho-S6 immunofluorescence (z-score) (co-treatment: lapatinib 1 uM): 0.17 | phospho-S6 immunofluorescence (z-score) (co-treatment: vehicle): -1.08

Clc1ccc(CCCOCCCN2CCCCC2)cc1 [Pitolisant (hydrochloride)] (compound 10 µM)
phospho-S6 immunofluorescence (z-score) (co-treatment: GDC0941 450 nM): 0.75 | phospho-S6 immunofluorescence (z-score) (co-treatment: lapatinib 1 uM): -0.69 | phospho-S6 immunofluorescence (z-score) (co-treatment: vehicle): -0.12

Cc1nc(C(=O)N2CCC[C@H]2Cc2nnc(-c3ccccc3)o2)c(-c2ccccc2F)s1 (compound 10 µM)
phospho-S6 immunofluorescence (z-score) (co-treatment: GDC0941 450 nM): 0.95 | phospho-S6 immunofluorescence (z-score) (co-treatment: lapatinib 1 uM): 0.29 | phospho-S6 immunofluorescence (z-score) (co-treatment: vehicle): 0.17

COc1cc(N)c(Cl)cc1C(=O)NC1CCN(Cc2ccccc2)CC1 [Clebopride (malate)] (compound 10 µM)
phospho-S6 immunofluorescence (z-score) (co-treatment: GDC0941 450 nM): 0.46 | phospho-S6 immunofluorescence (z-score) (co-treatment: lapatinib 1 uM): -0.14 | phospho-S6 immunofluorescence (z-score) (co-treatment: vehicle): 0.29

CC(=O)OCC(=O)[C@@]1(O)CC[C@H]2[C@@H]3CCC4=CC(=O)CC[C@]4(C)[C@H]3C(=O)C[C@@]21C [Cortisone (acetate)] (compound 10 µM)
phospho-S6 immunofluorescence (z-score) (co-treatment: GDC0941 450 nM): 0.51 | phospho-S6 immunofluorescence (z-score) (co-treatment: lapatinib 1 uM): 1.06 | phospho-S6 immunofluorescence (z-score) (co-treatment: vehicle): 0.93

O=C1CCc2ccc(OCCCCN3CCN(c4cccc(Cl)c4Cl)CC3)cc2N1 [Aripiprazole] (compound 10 µM)
phospho-S6 immunofluorescence (z-score) (co-treatment: GDC0941 450 nM): -3.14 | phospho-S6 immunofluorescence (z-score) (co-treatment: lapatinib 1 uM): -5.16 | phospho-S6 immunofluorescence (z-score) (co-treatment: vehicle): -3.2

CCN(CC)Cc1ccc(C(=O)N(CCc2ccccc2OC)[C@@H]2CCNC2)cc1 (compound 10 µM)
phospho-S6 immunofluorescence (z-score) (co-treatment: GDC0941 450 nM): 0.19 | phospho-S6 immunofluorescence (z-score) (co-treatment: lapatinib 1 uM): 0.1 | phospho-S6 immunofluorescence (z-score) (co-treatment: vehicle): 0.12

Cc1cc(OCCCS(C)(=O)=O)cc(C)c1-c1cccc(COc2ccc3c(c2)OC[C@H]3CC(=O)O)c1 (compound 10 µM)
phospho-S6 immunofluorescence (z-score) (co-treatment: GDC0941 450 nM): -1.06 | phospho-S6 immunofluorescence (z-score) (co-treatment: lapatinib 1 uM): 0.1 | phospho-S6 immunofluorescence (z-score) (co-treatment: vehicle): -0.32

Oc1cc2c(cc1O)C(c1ccccc1)CNCC2 (centres undefined) (compound 10 µM)
phospho-S6 immunofluorescence (z-score) (co-treatment: GDC0941 450 nM): 0.77 | phospho-S6 immunofluorescence (z-score) (co-treatment: lapatinib 1 uM): 0.35 | phospho-S6 immunofluorescence (z-score) (co-treatment: vehicle): 1.06

COc1cc2nc(N3CCN(C(=O)C4COc5ccccc5O4)CC3)nc(N)c2cc1OC (centres undefined) [Doxazosin (mesylate)] (compound 10 µM)
phospho-S6 immunofluorescence (z-score) (co-treatment: GDC0941 450 nM): -3.46 | phospho-S6 immunofluorescence (z-score) (co-treatment: lapatinib 1 uM): -7.7 | phospho-S6 immunofluorescence (z-score) (co-treatment: vehicle): -8.17

COc1ccc2cccc(CCNC(C)=O)c2c1 [Agomelatine] (compound 10 µM)
phospho-S6 immunofluorescence (z-score) (co-treatment: GDC0941 450 nM): 0.97 | phospho-S6 immunofluorescence (z-score) (co-treatment: lapatinib 1 uM): 0.54 | phospho-S6 immunofluorescence (z-score) (co-treatment: vehicle): 0.35

CCn1c(=O)c2c(nc(/C=C/c3ccc(OC)c(OC)c3)n2C)n(CC)c1=O [Istradefylline] (compound 10 µM)
phospho-S6 immunofluorescence (z-score) (co-treatment: GDC0941 450 nM): 0.2 | phospho-S6 immunofluorescence (z-score) (co-treatment: lapatinib 1 uM): 0.09 | phospho-S6 immunofluorescence (z-score) (co-treatment: vehicle): -0.74

CCc1cc(/C(C)=N/OCc2ccc(C3CCCCC3)c(C(F)(F)F)c2)ccc1CN1CC(C(=O)O)C1 [Siponimod] (compound 10 µM)
phospho-S6 immunofluorescence (z-score) (co-treatment: GDC0941 450 nM): -0.49 | phospho-S6 immunofluorescence (z-score) (co-treatment: lapatinib 1 uM): 0.38 | phospho-S6 immunofluorescence (z-score) (co-treatment: vehicle): 0.15

COCc1nnc(N2CC(Oc3ccc(F)cc3Cl)C2)n1-c1ccc(OC)nc1 (compound 10 µM)
phospho-S6 immunofluorescence (z-score) (co-treatment: GDC0941 450 nM): -0.38 | phospho-S6 immunofluorescence (z-score) (co-treatment: lapatinib 1 uM): -0.91 | phospho-S6 immunofluorescence (z-score) (co-treatment: vehicle): -0.61

C[C@@H](O)[C@@H]1NC(=O)[C@H](CCCCN)NC(=O)[C@@H](Cc2c[nH]c3ccccc23)NC(=O)[C@H](Cc2ccccc2)NC(=O)[C@@H](NC(=O)[C@H](N)Cc2ccccc2)CSSC[C@@H](C(=O)N[C@H](CO)[C@@H](C)O)NC1=O [Octreotide (acetate)] (compound 10 µM)
phospho-S6 immunofluorescence (z-score) (co-treatment: GDC0941 450 nM): 0.59 | phospho-S6 immunofluorescence (z-score) (co-treatment: lapatinib 1 uM): 1.9 | phospho-S6 immunofluorescence (z-score) (co-treatment: vehicle): -0.73

CCOC(=O)N[C@@H]1CC[C@@H]2[C@@H](C1)C[C@H]1C(=O)O[C@H](C)[C@H]1[C@H]2/C=C/c1ccc(-c2cccc(F)c2)cn1 [Vorapaxar] (compound 10 µM)
phospho-S6 immunofluorescence (z-score) (co-treatment: GDC0941 450 nM): -5.92 | phospho-S6 immunofluorescence (z-score) (co-treatment: lapatinib 1 uM): -11.6 | phospho-S6 immunofluorescence (z-score) (co-treatment: vehicle): -9.84

CC(C)=CCC/C(C)=C/CC/C(C)=C/CSc1ccccc1C(=O)O [Salirasib] (compound 10 µM)
phospho-S6 immunofluorescence (z-score) (co-treatment: GDC0941 450 nM): 0.9 | phospho-S6 immunofluorescence (z-score) (co-treatment: lapatinib 1 uM): 0.86 | phospho-S6 immunofluorescence (z-score) (co-treatment: vehicle): -0.02

C[C@H](NC(=O)c1c(C(F)F)nn(C)c1Oc1cccc(C(F)(F)F)c1)c1ccc(C(=O)O)cc1 (compound 10 µM)
phospho-S6 immunofluorescence (z-score) (co-treatment: GDC0941 450 nM): 0.32 | phospho-S6 immunofluorescence (z-score) (co-treatment: lapatinib 1 uM): 0.46 | phospho-S6 immunofluorescence (z-score) (co-treatment: vehicle): -0.56

CC(C)NCC(O)c1ccc(NS(C)(=O)=O)cc1 (centres undefined) [Sotalol (hydrochloride)] (compound 10 µM)
phospho-S6 immunofluorescence (z-score) (co-treatment: GDC0941 450 nM): 1.31 | phospho-S6 immunofluorescence (z-score) (co-treatment: lapatinib 1 uM): 1.24 | phospho-S6 immunofluorescence (z-score) (co-treatment: vehicle): 0.37

CC1=C(C)C(=O)C(C(CCCCCC(=O)O)c2ccccc2)=C(C)C1=O (centres undefined) [Seratrodast] (compound 10 µM)
phospho-S6 immunofluorescence (z-score) (co-treatment: GDC0941 450 nM): 1.01 | phospho-S6 immunofluorescence (z-score) (co-treatment: lapatinib 1 uM): 1.15 | phospho-S6 immunofluorescence (z-score) (co-treatment: vehicle): 0.08

COc1cc(C(C)=O)ccc1OCCCN1CCC(c2noc3cc(F)ccc23)CC1 [Iloperidone] (compound 10 µM)
phospho-S6 immunofluorescence (z-score) (co-treatment: GDC0941 450 nM): 0.52 | phospho-S6 immunofluorescence (z-score) (co-treatment: lapatinib 1 uM): -0.23 | phospho-S6 immunofluorescence (z-score) (co-treatment: vehicle): 0.38

O=C(c1ccc(OCCCc2c[nH]cn2)cc1)C1CC1 [Ciproxifan (maleate)] (compound 10 µM)
phospho-S6 immunofluorescence (z-score) (co-treatment: GDC0941 450 nM): -0.58 | phospho-S6 immunofluorescence (z-score) (co-treatment: lapatinib 1 uM): -0.62 | phospho-S6 immunofluorescence (z-score) (co-treatment: vehicle): 0.21

— the supplement of paper PMC7411640
